About 14,000 (4.5%) of roughly 310,000 compounds showed an effect of 50% or more. Effects have a minus sign here. The sample holds strong results, similar compounds and a random draw of the others, so the mix is not that of the screen.
target: human ether-à-go-go-related gene (hERG) potassium channel (human, UniProt Q12809); experiment: primary screen, population patch clamp on CHO cells stably expressing hERG; higher = less effect of the substance
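Note: peak tail current of the secondary pulse compared with the same well before compound.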

Chain of human ether-à-go-go-related gene (hERG) potassium channel (Q12809 whole entry, looked up): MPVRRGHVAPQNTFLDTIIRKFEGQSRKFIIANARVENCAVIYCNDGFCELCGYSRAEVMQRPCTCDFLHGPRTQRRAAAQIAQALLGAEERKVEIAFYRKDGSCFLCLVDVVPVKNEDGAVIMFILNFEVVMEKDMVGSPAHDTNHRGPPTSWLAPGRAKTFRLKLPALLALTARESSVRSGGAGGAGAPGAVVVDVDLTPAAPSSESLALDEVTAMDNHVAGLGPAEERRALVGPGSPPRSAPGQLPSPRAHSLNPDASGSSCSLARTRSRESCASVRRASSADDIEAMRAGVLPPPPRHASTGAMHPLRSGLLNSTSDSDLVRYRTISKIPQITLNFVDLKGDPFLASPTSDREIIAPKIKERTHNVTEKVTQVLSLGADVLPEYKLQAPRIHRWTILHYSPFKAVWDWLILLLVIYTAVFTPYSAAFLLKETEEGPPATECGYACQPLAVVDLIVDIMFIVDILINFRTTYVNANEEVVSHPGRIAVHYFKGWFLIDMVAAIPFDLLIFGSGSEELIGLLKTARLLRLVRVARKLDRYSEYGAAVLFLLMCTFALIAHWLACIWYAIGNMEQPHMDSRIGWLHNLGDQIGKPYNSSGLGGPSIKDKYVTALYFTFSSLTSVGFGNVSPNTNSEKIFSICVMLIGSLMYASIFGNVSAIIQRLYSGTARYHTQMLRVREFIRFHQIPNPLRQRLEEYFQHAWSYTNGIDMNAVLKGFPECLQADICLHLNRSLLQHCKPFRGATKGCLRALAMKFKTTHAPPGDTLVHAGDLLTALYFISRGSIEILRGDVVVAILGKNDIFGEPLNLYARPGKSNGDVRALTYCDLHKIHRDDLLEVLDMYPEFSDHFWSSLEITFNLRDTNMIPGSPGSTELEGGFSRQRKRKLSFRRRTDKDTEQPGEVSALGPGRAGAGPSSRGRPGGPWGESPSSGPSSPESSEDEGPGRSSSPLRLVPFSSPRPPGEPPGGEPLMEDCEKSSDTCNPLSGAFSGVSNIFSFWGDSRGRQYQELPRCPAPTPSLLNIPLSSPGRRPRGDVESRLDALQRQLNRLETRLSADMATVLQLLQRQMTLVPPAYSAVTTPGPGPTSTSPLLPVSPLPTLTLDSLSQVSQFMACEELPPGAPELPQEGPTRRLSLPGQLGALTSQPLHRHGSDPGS

Row | Compound | hERG current change (%, negative = inhibition) at 10uM [%]
1 | Cc1c(NC(=O)C(C)OC(=O)c2cc3c4ccccc4n(C)c3s2)c(=O)n(-c2ccccc2)n1C (stereo not drawn) | -68.5
2 | CCc1nnc(NC(=O)CSc2ncc(-c3ccccc3)n2C)s1 | -0.226
3 | CCOC(=O)c1ccc(-n2c(CN3CCN(CCO)CC3)nc3ccc([N+](=O)[O-])cc3c2=O)cc1 | -25.1
4 | CCOC(=O)c1c(NC(=S)Nc2ccc(Cl)cc2)sc2c1CCN(C)C2 | -74.2
5 | CC(=O)Nc1sc2c(c1C(N)=O)CCN(Cc1ccccc1)C2.Cl | -23.3
6 | CCNc1nc(NCC)nc(N(C#N)CCOc2ccccc2)n1 | -55.1
7 | N#Cc1ccccc1CSc1nc2ncc(Br)cc2[nH]1 | 5.22
8 | COc1cc(C(c2c(C)n(C)n(-c3ccccc3)c2=O)c2c(C)n(C)n(-c3ccccc3)c2=O)cc(Br)c1O | 13.7
9 | O=C(NCc1ccc2c(c1)OCO2)C1CC(c2ccc(Cl)c(Cl)c2)=NO1 (stereo not drawn) | 15
10 | CCC(C)NC(=O)c1cn(CC)c2ccc(S(=O)(=O)N(C)C)cc2c1=O (stereo not drawn) | 1.45
11 | CSc1ccc(/C=N/NC(=O)CN2CCN(Cc3ccccc3Cl)CC2)cc1 | -37.5
12 | COc1ccc(/C=C(/NC(=O)c2ccco2)C(=O)Nc2ccc(C(=O)O)cc2)cc1 | 9.11
13 | O=C(OC1CCOC1=O)c1ccc(CO)cc1 (stereo not drawn) | 27.4
14 | Cl.N=c1n(Cc2ccc(Cl)cc2)c2ccccc2n1CC(O)COc1ccccc1 (stereo not drawn) | -68.2
15 | CC(Nc1nc(N2CCCCC2)nc2ccccc12)c1ccccc1 (stereo not drawn) | -63.6
16 | CCNC(=O)CN(c1ccc(C)cc1)S(=O)(=O)c1ccccc1 | 7.75
17 | O=C(NCc1ccccc1Cl)C1=CC=CN2CCS(=O)(=O)N=C12 | -11.1
18 | O=C(Cn1cnc2scc(-c3ccccc3)c2c1=O)NCc1ccco1 | -24.9
19 | CCc1nnc(NC(=O)CN2CCN(Cc3cccc(OC)c3)CC2)s1 | -19
20 | O=C(c1cccc([N+](=O)[O-])c1)N1CCN(C(=O)c2ccco2)CC1 | -10.8
21 | CCCCNC(=O)NC1CCCC1 | 4.48
22 | Cc1ccc(C(=O)N/C(=C/c2cccc([N+](=O)[O-])c2)C(=O)NCC2CCCO2)cc1 (stereo not drawn) | -68.4

Row | Compound | hERG current change (%, negative = inhibition) at 10uM [%]
23 | Cc1ccc(CN2CC(C(=O)Nc3nnc(SCc4c(Cl)cccc4Cl)s3)CC2=O)cc1 (stereo not drawn) | 14.1
24 | COc1cc(O)c(C(CCN2CCCC2)c2cc(OC)c(OC)c(OC)c2)c(OC)c1 (stereo not drawn) | -7.35
25 | c1ccc2c(Nc3ccc(N4CCOCC4)cc3)nc(N3CCOCC3)nc2c1 | -48.5
26 | CCCCn1c(N)c(N(CCC(C)C)C(=O)C(C)N2C(=O)c3ccccc3C2=O)c(=O)[nH]c1=O (stereo not drawn) | 8.31
27 | CC(C)n1cnnc1SCC(=O)NCC(=O)Nc1ccc(F)cc1 | 11.2
28 | O=C(Nc1ccccc1Cl)C1CCN(S(=O)(=O)c2cccc3nonc23)CC1 | 16
29 | COc1ccc(C(=O)N(Cc2ccco2)Cc2cccs2)c(O)c1 | -6.63
30 | Cl.O=C(CN1CCN(C2CCCCC2)CC1)Nc1cccc2ccccc12 | -31.2
31 | Cc1ccccc1OCc1nc(-c2ccc(NC(=O)c3ccco3)cc2)no1 | 5.41
32 | CCN(C1=NS(=O)(=O)c2ccccc21)N(CC)S(=O)(=O)c1ccc(C)cc1 | 19.8
33 | CCN1C(=O)NC(=O)/C(=C\c2ccc(N3CCOCC3)cc2OC)C1=O | 13.7
34 | O=C(CCn1c(=O)c2ccccc2n(Cc2ccccc2)c1=O)NC1CCN(Cc2ccccc2)CC1 | -42.5
35 | CCCCCCN1C=CC=C/C1=C/C=C(C#N)C#N | -76.5
36 | CCn1cnc2cc(NCc3ccncc3)ccc21 | 6.89
37 | Nc1nc(CN2CCC(Cc3ccccc3)CC2)nc(Nc2ccccc2)n1 | -82
38 | COc1ccc(NS(=O)(=O)c2cc3c(cc2C)N(C)CCO3)c(OC)c1 | 1.28
39 | COc1cc(/C=C(\C#N)C(=O)NCC2CCCO2)ccc1OCCC(C)C (stereo not drawn) | 4.67
40 | O=C(NCCN1CCCCC1)c1cc(Cl)ccc1Cl | 1.65
41 | Cc1ccccc1NC(=O)Cn1nnc(S(=O)(=O)c2ccc(C(C)(C)C)cc2)c1N | 4.35
42 | Cc1ccc(-c2cc(C(=O)N3CCOCC3)c3ccccc3n2)cc1 | -3.91
43 | COc1ccc(NS(=O)(=O)c2cccc(C(=O)NCC3CCCO3)c2)cc1 (stereo not drawn) | -0.415
44 | O=C(O)C1=C[C@@H](C2CCCCC2)C[C@@H](OCCCCO)O1 | 9.42

Row | Compound | hERG current change (%, negative = inhibition) at 10uM [%]
45 | C/C(=N\NC(=O)CCC(=O)Nc1ccc(C)c(C)c1)C1CC1 | 10.7
46 | Cl.NCCSC1CC(=O)N(Cc2ccc(F)cc2)C1=O (stereo not drawn) | -20.4
47 | Cc1nn(Cc2ccccc2)c(C)c1C(=O)N1CCN(S(=O)(=O)/C=C/c2ccccc2)CC1 | -24.8
48 | CN(C)c1ccc(NC(=S)NC(=O)/C=C/c2ccc(Cl)cc2)cc1 | 2.39
49 | CCOC(=O)C1=C(C)Nc2ccccc2N=C1NC(=O)c1cccc(S(=O)(=O)NCc2ccccc2)c1 | -19.4
50 | Cc1cc(N/N=C2\CC(C)CC(C)(C)C2)nc2ccccc12 (stereo not drawn) | -7.04
51 | CN(Cc1ccccc1Cl)C(=O)C1CCC(=O)N(CCc2cccc(F)c2)C1 (stereo not drawn) | -52.5
52 | CCn1c(N2CCN(C(=S)NC)CC2)nc2ccccc21 | -30.2
53 | CC(C)Cn1c(N2CCN(CC(=O)Nc3ccc(Cl)cc3)CC2)nc2ccccc21 | -70.5
54 | Cc1ccc([N+](=O)[O-])cc1NC(=O)/C=C/C(=O)O | -2.79
55 | CN(C)CCCNc1ncnc2scc(-c3ccccc3)c12.O=C(O)C(=O)O | -27.9
56 | COc1ccc(S(=O)(=O)N2CCCC2CNC(=O)C(=O)NCc2ccc(C)cc2)cc1 (stereo not drawn) | -29.6
57 | Nn1c(COc2ccc(Cl)cc2)nc2ccccc2c1=O | -34.8
58 | COCCCNCCOCCOc1ccccc1-c1ccccc1.O=C(O)C(=O)O | -29.4
59 | O=C(c1ccc(F)cc1)c1cn(Cc2ccc(F)cc2)c2cc3c(cc2c1=O)OCCO3 | -71.1
60 | COc1ccc(-c2noc(CN3CCCCC3)n2)cc1OC | -1.49
61 | COCCCNCCCOc1ccc(C)cc1Br.O=C(O)C(=O)O | -30.7
62 | COc1ccc(N(CC(=O)NCCSCc2ccc(C)cc2)S(=O)(=O)c2ccccc2)cc1 | 3.04
63 | O=C(NC1CCCC1)C(c1ccncc1)N(Cc1ccccc1)C(=O)Cc1cccs1 (stereo not drawn) | -14.1
64 | COc1cccc(OC)c1C(=O)Nc1ccc(Cc2ccncc2)cc1 | 8.86
65 | CC(=O)Nc1ccc(S(=O)(=O)NCCc2c[nH]c3ccc(C)cc23)cc1 | 26.2
66 | CN(CC(=O)N1CCN(c2ccc(F)cc2)CC1)S(=O)(=O)c1ccc2c(c1)c(=O)n(C)c(=O)n2C | -0.425

Row | Compound | hERG current change (%, negative = inhibition) at 10uM [%]
67 | COc1ccc(Br)cc1CN1C(=O)NC2(CCCCCC2)C1=O | 10.4
68 | Cl.O=C(CN1CCCC(O)C1)N1c2ccccc2Sc2ccc(C(F)(F)F)cc21 (stereo not drawn) | -7.16
69 | Cl.OCCNc1nc(N2CCCCC2)nc2ccccc12 | -58.2
70 | CCCC(C(=O)Nc1cccc(S(=O)(=O)N2CCCC2)c1)c1ccccc1 (stereo not drawn) | -48.2
71 | CCN(CC(=O)NCc1ccncc1)S(=O)(=O)c1ccccc1 | 5.51
72 | CCN(CC)C(=O)NC1CC2CCCC(C1)N2Cc1ccccc1 (stereo not drawn) | -6.25
73 | OC1(c2ccccn2)COc2ccccc2O1 (stereo not drawn) | -10.5
74 | COc1cc2nc(N(CCN(C)C)C(=O)c3ccc4ccccc4c3)sc2cc1OC.Cl | -40.8
75 | O=C(CSc1nnc(-c2cccnc2)n1Cc1ccco1)c1ccc(Cl)cc1 | -63.6
76 | O=C(COC(=O)c1ccccn1)Nc1ccccc1OC(F)F | 6.71
77 | Cc1cc(C)nc(N2CCC(C(=O)NC3CCCCCC3)CC2)n1 | -4.75
78 | CCc1cccc(C)c1NC(=O)CSc1nc(-c2ccccc2F)nc2nc[nH]c12 | 3.31
79 | O=C(NCCN1CCN(Cc2ccccc2)CC1)c1ccc(CS(=O)(=O)c2ccc(Br)cc2)o1 | -79.8
80 | COC(C/C=C\[C@@H](O)[C@H](C)OCc1ccccc1)OC | 25.7
81 | O=C(Nc1cc(-c2nn(CC(=O)N3CCCCC3)c(=O)c3ccccc23)ccc1N1CCOCC1)c1ccc(Cl)cc1 | -52.6
82 | CCC1CCCCN1CCCNC(=O)C1CCCN(c2nn3c(=O)cc(C)nc3s2)C1 (stereo not drawn) | 12.2
83 | CN1CCN(c2ccc(C(=O)c3ccccc3)cc2[N+](=O)[O-])CC1 | -53.1
84 | O=C1/C(=C\c2ccccc2)C2OCC=C3CN4CCC56c7ccccc7N1C5C2C3CC46 (stereo not drawn) | -53.4
85 | O=C(Nc1ccccc1N1CCCC1)c1cccnc1Cl | 4.72
86 | COc1ccccc1N1CCN(C2CCN(C(=O)COc3ccccc3)CC2)CC1 | -25.4
87 | O=C(Nc1ccccc1Oc1cccnc1)C1CCCN(C/C=C/c2ccc(F)cc2)C1 (stereo not drawn) | -76.9
